The record followed here is PubChem BioAssay (NCATS).

Records with an inconclusive call do not appear. Calls of active or inactive are those of the source. Unless noted, calls come from the whole dose curve; as a rule, active = well fitted curve in the direction sought with a large enough effect; inconclusive = small, poorly fitted or top-dose-only effect, or another doubt; inactive = no such curve, though single readings can be large; an effect the other way counts as inactive or inconclusive.

A short description of assay [1]: qHTS for Inhibitors of the Functional Ribonucleoprotein Complex (vRNP) of Lymphocytic Choriomeningitis Arenaviruses (LCMV): Viability assay - alamar blue signal for LCMV Primary Screen (AID 1347085; calls by dose curve; tested in HEK293 reporter line; note: nearly all actives have a fitted effect of over 80% in size; note: potency is the fitted concentration of half-maximal effect).
In assay [2] the target is Nucleoprotein (Lymphocytic choriomeningitis virus (strain Armstrong)) (UniProt P09992). In words: qHTS for Inhibitors of the Functional Ribonucleoprotein Complex (vRNP) of Lymphocytic Choriomeningitis Arenaviruses (LCMV): LCMV Primary Screen - GLuc reporter signal (AID 1347086; calls by dose curve; note: nearly all actives have a fitted effect of over 70% in size; note: potency is the fitted concentration of half-maximal effect). On the technique in general: In qHTS, concentration-response curves come from the screen itself.

A short description of assay [3]: qHTS of pediatric cancer cell lines to identify multiple opportunities for drug repurposing: Primary screen for TC32 cells (AID 1347089). Note: nearly all actives have a fitted effect of over 60% in size. Note: potency is the fitted concentration of half-maximal effect. Summed up: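 Luminescent CellTiter-Glo read-out of metabolically active TC32 cells after 48 h compound exposure. Primary: MIPE 11-point, 0.78 nM–46 µM; NPC 8-point, 0.59 nM–46 µM. Confirmatory: 11-point dilutions.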
A short description of assay [4]: qHTS of pediatric cancer cell lines to identify multiple opportunities for drug repurposing: Primary screen for DAOY cells (AID 1347090). Note: nearly all actives have a fitted effect of over 55% in size. Note: potency is the fitted concentration of half-maximal effect. Summed up:
(§1)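 Eight- or eleven-point concentration series, 48 h treatment at 37 degrees C in growth media; readout CellTiter-Glo luminescence. Potency and efficacy were taken from the concentration-response curves.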

Assay [5] is described as follows: qHTS of pediatric cancer cell lines to identify multiple opportunities for drug repurposing: Primary screen for A673 cells (AID 1347092). Note: nearly all actives have a fitted effect of over 45% in size. Note: potency is the fitted concentration of half-maximal effect. In short, it runs like this: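 A673 cells (500-1,000 cells/well in growth media) were pre-incubated 5 h at 37 degrees C, then exposed to compounds for 48 h. Viability was read as CellTiter-Glo luminescence; concentration-response curves came directly from the primary screen.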

Assay [6] is described as follows: qHTS of pediatric cancer cell lines to identify multiple opportunities for drug repurposing: Primary screen for NB-EBc1 cells (AID 1347095). Note: potency is the fitted concentration of half-maximal effect. In short, it runs like this: (§2)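 Primary screen of approved and investigational compounds on cells in growth media at 37 degrees C, 5% CO2. MIPE set at 11-point and NPC set at 8-point dilutions; viability scored by ATP-based luminescence at 48 hours.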

The nature of assay [7]: qHTS of pediatric cancer cell lines to identify multiple opportunities for drug repurposing: Primary screen for U-2 OS cells (AID 1347096). Note: nearly all actives have a fitted effect of over 50% in size. Summed up:
(§3)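 Cells (500-1,000/well) in growth media were settled 5 h at 37 degrees C, then given compounds for 48 h. Viability was read as CellTiter-Glo luminescence. Primary runs used MIPE at 11 points (0.78 nM-46 µM) and NPC at 8 points (0.59 nM-46 µM); follow-ups used 11 points.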

Assay [8] can be described thus: qHTS of pediatric cancer cell lines to identify multiple opportunities for drug repurposing: Primary screen for SK-N-SH cells (AID 1347098). Note: nearly all actives have a fitted effect of over 65% in size. Note: potency is the fitted concentration of half-maximal effect. In short, it runs like this: (§4)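 Cells (500-1,000/well) rested 5 h, then received compounds for 48 h; metabolically active cells were measured by CellTiter-Glo luminescence. Final concentrations spanned up to 46 µM (MIPE, 11-point) or 0.59 nM-46 µM (NPC, 8-point) in primary screens, 11-point in follow-ups.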

Assay [9] can be described thus: qHTS of pediatric cancer cell lines to identify multiple opportunities for drug repurposing: Primary screen for NB1643 cells (AID 1347099). Note: nearly all actives have a fitted effect of over 50% in size. Note: potency is the fitted concentration of half-maximal effect. Summed up:
as §2

A short description of assay [10]: qHTS of pediatric cancer cell lines to identify multiple opportunities for drug repurposing: Primary screen for LAN-5 cells (AID 1347100). Note: potency is the fitted concentration of half-maximal effect. In short, it runs like this: as §3
A short description of assay [11]: qHTS of pediatric cancer cell lines to identify multiple opportunities for drug repurposing: Primary screen for OHS-50 cells (AID 1347103). Note: nearly all actives have a fitted effect of over 40% in size. Note: potency is the fitted concentration of half-maximal effect. Summed up:
as §4

Assay [12] in a line: qHTS of pediatric cancer cell lines to identify multiple opportunities for drug repurposing: Primary screen for RD cells (AID 1347104). Note: nearly all actives have a fitted effect of over 55% in size. Note: potency is the fitted concentration of half-maximal effect. In short, it runs like this: as §2
Assay [13] can be described thus: qHTS of pediatric cancer cell lines to identify multiple opportunities for drug repurposing: Primary screen for MG 63 (6-TG R) cells (AID 1347105). Note: nearly all actives have a fitted effect of over 50% in size. Note: potency is the fitted concentration of half-maximal effect. Summed up: as §2
Assay [14] is described as follows: qHTS of pediatric cancer cell lines to identify multiple opportunities for drug repurposing: Primary screen for SJ-GBM2 cells (AID 1347091). Note: potency is the fitted concentration of half-maximal effect. In short, it runs like this: as §1
Assay [15] is described as follows: qHTS of pediatric cancer cell lines to identify multiple opportunities for drug repurposing: Primary screen for BT-37 cells (AID 1347094). Note: potency is the fitted concentration of half-maximal effect. In short, it runs like this:
as §2

Assay [16] is described as follows: qHTS of pediatric cancer cell lines to identify multiple opportunities for drug repurposing: Primary screen for Saos-2 cells (AID 1347097). Note: nearly all actives have a fitted effect of over 40% in size. Note: potency is the fitted concentration of half-maximal effect. In short, it runs like this: as §2
Assay [17] is described as follows: qHTS of pediatric cancer cell lines to identify multiple opportunities for drug repurposing: Primary screen for control Hh wild type fibroblast cells (AID 1347106).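 Note: series mostly up to about 46 µM; a drop in luminescence marks cytotoxicity and a rise apparent proliferation; nearly all actives have a fitted effect of over 55% in size.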 In short, it runs like this: as §3
A short description of assay [18]: qHTS of pediatric cancer cell lines to identify multiple opportunities for drug repurposing: Primary screen for Rh18 cells (AID 1347102). Note: nearly all actives have a fitted effect of over 65% in size. Note: potency is the fitted concentration of half-maximal effect. Summed up:
as §3

Assay [19] is described as follows: qHTS of pediatric cancer cell lines to identify multiple opportunities for drug repurposing: Primary screen for SK-N-MC cells (AID 1347093). Note: potency is the fitted concentration of half-maximal effect. In short, it runs like this:
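Metabolically active cells were quantified by ATP-dependent luminescence (CellTiter-Glo, 15 min at room temperature) following 48 h treatment. Cells had been plated at 500-1,000 per well and settled for 5 h beforehand.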

The nature of assay [20]: qHTS of pediatric cancer cell lines to identify multiple opportunities for drug repurposing: Primary screen for BT-12 cells (AID 1347101). Note: nearly all actives have a fitted effect of over 25% in size. Note: potency is the fitted concentration of half-maximal effect. In short, it runs like this: as §4

Sequence of Nucleoprotein (Lymphocytic choriomeningitis virus (strain Armstrong)) (P09992 whole entry, looked up): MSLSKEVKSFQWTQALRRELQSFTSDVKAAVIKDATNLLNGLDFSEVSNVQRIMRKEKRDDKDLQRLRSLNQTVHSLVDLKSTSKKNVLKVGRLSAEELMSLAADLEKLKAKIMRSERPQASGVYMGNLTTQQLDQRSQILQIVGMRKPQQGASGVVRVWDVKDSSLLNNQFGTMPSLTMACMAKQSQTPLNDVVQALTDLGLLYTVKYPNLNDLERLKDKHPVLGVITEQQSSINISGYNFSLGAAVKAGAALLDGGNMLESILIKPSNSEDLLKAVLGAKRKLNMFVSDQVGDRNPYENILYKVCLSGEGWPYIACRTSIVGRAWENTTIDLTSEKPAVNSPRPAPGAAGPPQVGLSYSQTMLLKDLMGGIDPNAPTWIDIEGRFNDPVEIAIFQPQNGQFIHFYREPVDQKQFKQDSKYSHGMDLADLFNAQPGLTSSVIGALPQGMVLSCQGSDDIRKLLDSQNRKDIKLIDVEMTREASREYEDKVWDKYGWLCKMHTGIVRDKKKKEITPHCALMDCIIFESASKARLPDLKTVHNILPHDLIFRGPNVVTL

Regarding `CC1(N2CCC(n3c([C@@H]4CCCNC4)nc4ccccc43)CC2)CCCCCCC1`, the Potency entry in assay [1], in [2], in assay [3], in [4], in assay [6] and in [7] was “inactive” each time. The Potency result in assay [9] and in assay [13] was “inactive” throughout. For the same compound, the Potency in [5] is 11.8 µM (active); in assay [8] it was 30.4 µM (active); in assay [10] it was 20.9 µM (active); in [11], 24.3 µM (active); in [12] it was 13.2 µM (active).
Take `O=S(=O)(CC1CS1)c1ccc(Oc2ccccc2)cc1` (stereo not drawn): the Potency result in assay [1], in [2], in assay [7] and in assay [17] was “inactive” each time. Further, the Potency is 26.4 µM (active) in assay [14]; 9.35 µM (active) in assay [5]; 19.3 µM (active) in assay [15]; 23.5 µM (active) in [6]; 18.7 µM (active) in assay [16]; 24.1 µM (active) in [8]. The Potency in assay [9] is 18.7 µM (active); in assay [10], 23.5 µM (active).
For the compound `C=C[C@@H]1CN2CCC1C[C@H]2[C@H](O)c1ccnc2ccccc12` (stereo partly drawn), the Potency entry in assay [1], in assay [2], in assay [3], in assay [4], in assay [7] and in assay [10] was “inactive” in each case. In addition, the Potency result in [13] and in assay [17] was “inactive” throughout. For the same compound, the results for the Potency in assay [16], in assay [18] and in [12] were 18.7 µM (active), 23.5 µM (active) and 37.2 µM (active), respectively.
Turning to `CC(O)=C(C#N)C(=O)Nc1cc(Br)ccc1Br`, the Potency entry in [1], in [2], in [3], in assay [4], in [15] and in assay [7] was “inactive” throughout. Besides, the Potency entry in [20], in assay [18], in [11], in [12], in [13] and in assay [17] was “inactive” in each case. Moreover, the Potency was 0.332 µM (active) in [19] and 1.32 µM (active) in assay [9].
As to `COC1=C[C@@H]2[C@@H]3Cc4ccc(OC)c(O)c4[C@]2(CCN3C)CC1=O`, the Potency in assay [1] is 21.7 µM (active); in assay [2], 6.11 µM (active); in assay [19], 13.2 µM (active); in assay [6] it was 20.9 µM (active); in [8], 6.07 µM (active); in assay [9], 5.9 µM (active). Also, the Potency entry in [3], in assay [7], in assay [16], in assay [20] and in assay [18] was “inactive” each time.
Regarding `CCCN(CCC)c1c([N+](=O)[O-])cc(S(N)(=O)=O)cc1[N+](=O)[O-]`, the Potency entry in [1], in assay [2] and in assay [17] was “inactive” each time. For the same compound, the Potency was 48.6 µM (active) in [4]; 43.3 µM (active) in assay [14]; 38.6 µM (active) in assay [19]; 31.7 µM (active) in assay [15]; 30.6 µM (active) in assay [6]; 30.6 µM (active) in assay [16]. Besides, the Potency is 49.8 µM (active) in assay [8]; 48.6 µM (active) in assay [9]; 28.2 µM (active) in [20]; 28.2 µM (active) in [11]; 38.6 µM (active) in assay [12]; 48.6 µM (active) in [13].
On to `O=[N+]([O-])c1ncc[nH]1`, for which the Potency result in assay [1], in assay [2], in assay [3], in assay [14], in assay [5] and in assay [19] was “inactive” in each case. The Potency entry in [15], in [6], in [7], in assay [16], in assay [8] and in [10] was “inactive” in each case. Besides, the Potency result in assay [18], in assay [11], in assay [12], in assay [13] and in [17] was “inactive” each time.
With `CC(=Cc1csc(C)n1)[C@@H]1C[C@H]2O[C@]2(C)CCC[C@H](C)[C@@H](O)[C@@H](C)C(=O)C(C)(C)[C@@H](O)CC(=O)O1`, the Potency result in assay [1], in [2], in assay [7], in assay [8], in assay [9] and in [20] was “inactive” in each case. Besides, the Potency entry in assay [18] and in assay [17] was “inactive” each time. The Potency in [3] is 0.0037 µM (active); in assay [14], 0.0296 µM (active); in assay [19] it was 0.001 µM (active); in assay [6], 0.0166 µM (active); in [16], 0.001 µM (active); in assay [10], 0.001 µM (active). Also, in assay [11], the Potency is 0.001 µM (active).
